From the supplement of paper PMC8728848
Shown is part of a subset that was picked to be rich in the strongest signals.

Experiments:
Assay in all cases: glycan array binding signal (z-score within array); higher = stronger binding
Settings in all cases: glycan notation: IUPAC condensed, linker removed
[1] = target: Fuc(a1-2)Gal(b1-3)GlcNAc(b1-3)GalNAc
Outline: (§1)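 Columns mapping to the same glycan were averaged after glycan names were converted to IUPAC-condensed notation. The data come from 3228 arrays in the Consortium for Functional Glycomics database, limited to those with an available protein sequence. Binding is reported as a within-array Z-score averaged across arrays of one protein sequence and across linkers.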

[2] = target: Fuc(a1-2)Gal(b1-3)[Fuc(a1-4)]GlcNAc(b1-2)Man(a1-3)[Fuc(a1-2)Gal(b1-3)[Fuc(a1-4)]GlcNAc(b1-2)Man(a1-3)]Man(b1-4)GlcNAc(b1-4)GlcNAc
Outline: as §1

[3] = target: Fuc(a1-2)Gal(b1-4)GlcNAc(b1-3)GalNAc
Outline: as §1

[4] = target: Fuc(a1-2)Gal(b1-4)GlcNAc(b1-3)[Fuc(a1-2)Gal(b1-4)GlcNAc(b1-6)]GalNAc
Outline: as §1

[5] = target: Fuc(a1-2)Gal(b1-4)GlcNAc(b1-3)[Fuc(a1-3)[Gal(b1-4)]GlcNAc(b1-6)]Gal(b1-4)Glc
Outline: as §1

[6] = target: Fuc(a1-2)[Gal(a1-3)]Gal(b1-3)GlcNAc(b1-2)Man(a1-3)[Fuc(a1-2)[Gal(a1-3)]Gal(b1-3)GlcNAc(b1-2)Man(a1-6)]Man(b1-4)GlcNAc(b1-4)GlcNAc
Outline: as §1

[7] = target: Fuc(a1-2)[Gal(a1-3)]Gal(b1-4)Glc
Outline: as §1

[8] = target: Fuc(a1-2)[Gal(a1-3)]Gal(b1-4)GlcNAc(b1-3)[Fuc(a1-2)[Gal(a1-3)]Gal(b1-4)GlcNAc(b1-6)]GalNAc
Outline: as §1

[9] = target: Fuc(a1-2)[Gal(a1-3)]Gal(b1-4)GlcNAc(b1-6)GalNAc
Outline: as §1

[10] = target: Fuc(a1-2)[GalNAc(a1-3)]Gal(b1-4)GlcNAc(b1-2)Man
Outline: as §1

[11] = target: Fuc(a1-3)[Gal3S(b1-4)]GlcNAc
Outline: as §1

[12] = target: Fuc(a1-3)[GalNAc(b1-4)]GlcNAc
Outline: as §1

Fuc(a1-4)GlcNAc = target: Fuc(a1-4)GlcNAc
Outline: as §1

[13] = target: Gal(a1-3)[Gal(a1-4)]Gal(b1-4)GlcNAc
Outline: as §1

[14] = target: Gal(b1-3)GlcNAc(b1-3)Gal(b1-4)GlcNAc(b1-2)[Gal(b1-3)GlcNAc(b1-3)Gal(b1-4)GlcNAc(b1-6)]Man(a1-6)[Gal(b1-3)GlcNAc(b1-3)Gal(b1-4)GlcNAc(b1-2)Man(a1-3)]Man(b1-4)GlcNAc(b1-4)[Fuc(a1-6)]GlcNAc
Outline: as §1

[15] = target: Gal(b1-3)[Neu5Ac(a2-6)]GalNAc
Outline: as §1

[16] = target: Gal(b1-3)[Neu5Ac(b2-6)]GalNAc
Outline: as §1

[17] = target: Gal(b1-4)GlcNAc(a1-6)Gal(b1-4)GlcNAc
Outline: as §1

[18] = target: Gal(b1-4)GlcNAc(b1-2)[Gal(b1-4)GlcNAc(b1-4)]Man(a1-3)[Gal(b1-4)GlcNAc(b1-2)[Gal(b1-4)GlcNAc(b1-6)]Man(a1-6)]Man(b1-4)GlcNAc(b1-4)GlcNAc
Outline: as §1

[19] = target: Gal(b1-4)GlcNAc(b1-2)[Gal(b1-4)GlcNAc(b1-4)]Man(a1-3)[GlcNAc(b1-4)][Gal(b1-4)GlcNAc(b1-2)[Gal(b1-4)GlcNAc(b1-6)]Man(a1-6)]Man(b1-4)GlcNAc(b1-4)GlcNAc
Outline: as §1

[20] = target: Gal(b1-4)GlcNAc(b1-3)Gal(b1-4)GlcNAc(b1-3)Gal(b1-4)GlcNAc(b1-3)Gal(b1-4)GlcNAc(b1-3)Gal(b1-4)GlcNAc(b1-2)Man(a1-3)[Gal(b1-4)GlcNAc(b1-3)Gal(b1-4)GlcNAc(b1-3)Gal(b1-4)GlcNAc(b1-3)Gal(b1-4)GlcNAc(b1-3)Gal(b1-4)GlcNAc(b1-2)Man(a1-6)]Man(b1-4)GlcNAc(b1-4)[Fuc(a1-6)]GlcNAc
Outline: as §1

[21] = target: Gal(b1-4)GlcNAc(b1-3)Gal(b1-4)GlcNAc(b1-3)[Gal(b1-4)GlcNAc(b1-3)Gal(b1-4)GlcNAc(b1-6)]GalNAc
Outline: as §1

Gal3S(b1-4)Glc6S = target: Gal3S(b1-4)Glc6S
Outline: as §1

Gal6P(b1-4)GlcNAc = target: Gal6P(b1-4)GlcNAc
Outline: as §1

[22] = target: Glc(a1-6)Glc(a1-6)Glc(a1-6)Glc
Outline: as §1

[23] = target: GlcNAc(b1-3)Gal(b1-4)GlcNAc(b1-2)[GlcNAc(b1-3)Gal(b1-4)GlcNAc(b1-6)]Man(a1-6)[GlcNAc(b1-3)Gal(b1-4)GlcNAc(b1-2)Man(a1-3)]Man(b1-4)GlcNAc(b1-4)GlcNAc
Outline: as §1

[24] = target: GlcNAc(b1-3)Gal(b1-4)GlcNAc(b1-3)Gal(b1-4)GlcNAc
Outline: as §1

[25] = target: GlcNAc(b1-3)Gal(b1-4)GlcNAc(b1-3)GalNAc
Outline: as §1

[26] = target: GlcNAc(b1-4)GlcNAc(b1-4)GlcNAc
Outline: as §1

[27] = target: GlcNAc(b1-4)GlcNAc(b1-4)GlcNAc(b1-4)GlcNAc(b1-4)GlcNAc
Outline: as §1

[28] = target: GlcNAc(b1-4)GlcNAc(b1-4)GlcNAc(b1-4)GlcNAc(b1-4)GlcNAc(b1-4)GlcNAc
Outline: as §1

MurNAc(b1-4)GlcNAc = target: MurNAc(b1-4)GlcNAc
Outline: as §1

[29] = target: Neu5Ac(a2-3)Gal(b1-3)GlcNAc
Outline: as §1

Neu5Ac(a2-3)Gal(b1-4)Glc = target: Neu5Ac(a2-3)Gal(b1-4)Glc
Outline: as §1

[30] = target: Neu5Ac(a2-3)Gal(b1-4)GlcNAc(b1-3)Gal
Outline: as §1

[31] = target: Neu5Ac(a2-3)Gal(b1-4)GlcNAc(b1-3)Gal(b1-4)GlcNAc
Outline: as §1

[32] = target: Neu5Ac(a2-3)Gal(b1-4)GlcNAc(b1-6)GalNAc
Outline: as §1

[33] = target: Neu5Ac(a2-3)Gal(b1-4)[Fuc(a1-3)]GlcNAc
Outline: as §1

[34] = target: Neu5Ac(a2-3)Gal(b1-4)[Fuc(a1-3)]GlcNAc(b1-3)Gal(b1-4)[Fuc(a1-3)]GlcNAc(b1-3)Gal(b1-4)[Fuc(a1-3)]GlcNAc
Outline: as §1

[35] = target: Neu5Ac(a2-3)Gal(b1-4)[Fuc(a1-3)]GlcNAc(b1-3)GalNAc
Outline: as §1

Neu5Ac(a2-3)GalNAc = target: Neu5Ac(a2-3)GalNAc
Outline: as §1

[36] = target: Neu5Ac(a2-3)[Neu5Ac(a2-6)]GalNAc
Outline: as §1

Neu5Ac(a2-6)Gal(b1-4)Glc = target: Neu5Ac(a2-6)Gal(b1-4)Glc
Outline: as §1

[37] = target: Neu5Ac(a2-6)Gal(b1-4)GlcNAc(b1-2)Man(a1-3)[Neu5Ac(a2-6)Gal(b1-4)GlcNAc(b1-2)Man(a1-6)]Man(b1-4)GlcNAc(b1-4)GlcNAc
Outline: as §1

[38] = target: Neu5Ac(a2-6)Gal(b1-4)GlcNAc(b1-2)Man(a1-6)[Man(a1-3)]Man(b1-4)GlcNAc(b1-4)GlcNAc
Outline: as §1

[39] = target: Neu5Ac(a2-6)Gal(b1-4)GlcNAc(b1-3)Gal(b1-4)GlcNAc(b1-3)Gal(b1-4)GlcNAc(b1-2)Man(a1-3)[Neu5Ac(a2-6)Gal(b1-4)GlcNAc(b1-3)Gal(b1-4)GlcNAc(b1-3)Gal(b1-4)GlcNAc(b1-2)Man(a1-6)]GalNAc
Outline: as §1

[40] = target: Neu5Ac(a2-6)Gal(b1-4)GlcNAc(b1-3)Gal(b1-4)[Fuc(a1-3)]GlcNAc(b1-3)Gal(b1-4)[Fuc(a1-3)]GlcNAc
Outline: as §1

[41] = target: Neu5Ac(a2-6)GlcNAc(b1-4)GlcNAc(b1-4)GlcNAc
Outline: as §1

[42] = target: Neu5Ac(a2-8)Neu5Ac(a2-3)Gal(b1-3)GalNAc(b1-4)[Neu5Ac(a2-8)Neu5Ac(a2-3)]Gal(b1-4)Glc
Outline: as §1

[43] = target: Neu5Ac(a2-8)Neu5Ac(a2-8)Neu5Ac
Outline: as §1

B1: MSMEG3662-2a (Mycobacterium smegmatis), A0QYH7_MYCS2 (protein)
chain: MGDTLTAGQKLERGGSLQSGNGAYTLTLQDDGNLVLYARDKAVWSTGTNGQDVVRAEVQTDGNFVLYTAEKPVWHTDTKGKKEVKLVLQDDRNLVLYAKDGPAWSSKTDTTEPPPPAPEPEKEAEVAPAAAEEAAPAPVAEPAPAEPAPAAPPPAPPAPRTYTVVSGDTLWAIAERFYGDGSKYQQIADASGIANPDLIHPGQVLTIP
- glycan array binding signal (z-score) [1]: -0.084
- glycan array binding signal (z-score) [2]: 0.02
- glycan array binding signal (z-score) [3]: 0.35
- glycan array binding signal (z-score) [4]: -0.023
- glycan array binding signal (z-score) [5]: -0.103
- glycan array binding signal (z-score) [6]: -0.102
- glycan array binding signal (z-score) [7]: -0.24
- glycan array binding signal (z-score) [8]: 0.285
- glycan array binding signal (z-score) [9]: -0.124
- glycan array binding signal (z-score) [10]: -0.046
- glycan array binding signal (z-score) [11]: -0.028
- glycan array binding signal (z-score) [12]: 0.413
- glycan array binding signal (z-score) (Fuc(a1-4)GlcNAc): 11.1
- glycan array binding signal (z-score) [13]: -0.039
- glycan array binding signal (z-score) [14]: 0.25
- glycan array binding signal (z-score) [15]: -0.105
- glycan array binding signal (z-score) [16]: 0.064
- glycan array binding signal (z-score) [17]: -0.067
- glycan array binding signal (z-score) [18]: -0.118
- glycan array binding signal (z-score) [19]: -0.186
- glycan array binding signal (z-score) [20]: 0.159
- glycan array binding signal (z-score) [21]: 0.038
- glycan array binding signal (z-score) (Gal3S(b1-4)Glc6S): -0.107
- glycan array binding signal (z-score) (Gal6P(b1-4)GlcNAc): -0.205
- glycan array binding signal (z-score) [22]: -0.182
- glycan array binding signal (z-score) [23]: -0.017
- glycan array binding signal (z-score) [24]: -0.131
- glycan array binding signal (z-score) [25]: -0.121
- glycan array binding signal (z-score) [26]: 3.59
- glycan array binding signal (z-score) [27]: 8.12
- glycan array binding signal (z-score) [28]: 13.9
- glycan array binding signal (z-score) (MurNAc(b1-4)GlcNAc): 1.49
- glycan array binding signal (z-score) [29]: -0.039
- glycan array binding signal (z-score) (Neu5Ac(a2-3)Gal(b1-4)Glc): 0.572
- glycan array binding signal (z-score) [30]: -0.15
- glycan array binding signal (z-score) [31]: 0.065
- glycan array binding signal (z-score) [32]: -0.234
- glycan array binding signal (z-score) [33]: -0.124
- glycan array binding signal (z-score) [34]: -0.044
- glycan array binding signal (z-score) [35]: 0.43
- glycan array binding signal (z-score) (Neu5Ac(a2-3)GalNAc): -0.06
- glycan array binding signal (z-score) [36]: -0.161
- glycan array binding signal (z-score) (Neu5Ac(a2-6)Gal(b1-4)Glc): -0.068
- glycan array binding signal (z-score) [37]: -0.046
- glycan array binding signal (z-score) [38]: -0.14
- glycan array binding signal (z-score) [39]: 0.293
- glycan array binding signal (z-score) [40]: -0.129
- glycan array binding signal (z-score) [41]: 1.58
- glycan array binding signal (z-score) [42]: 0.097
- glycan array binding signal (z-score) [43]: -0.147
